Source: the supplement of paper PMC8728848
The full list was thinned out, with the strongest signals kept by preference.

What was measured:
Assay in all cases: glycan array binding signal (z-score within array); higher = stronger binding
Settings in all cases: glycan notation: IUPAC condensed, linker removed
[1] = target: Fuc(a1-2)Gal(b1-3)GlcNAc(b1-2)Man(a1-3)[Fuc(a1-2)Gal(b1-3)GlcNAc(b1-2)Man(a1-6)]Man(b1-4)GlcNAc(b1-4)[Fuc(a1-6)]GlcNAc
Outline: (§1)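 Arrays were curated from the Consortium for Functional Glycomics database, 3228 in total, and kept only where the protein sequence was available. Binding is expressed as a within-array Z-score. This score was averaged across arrays of the same protein sequence at different concentrations or buffers and across linkers, and negative values can be read as non-binding.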

[2] = target: Fuc(a1-2)Gal(b1-4)Fuc(a1-3)]GlcNAc(b1-2)Man(a1-3)[Fuc(a1-2)Gal(b1-4)[Fuc(a1-3)]GlcNAc(b1-2)Man(a1-6)]Man(b1-4)GlcNAc(b1-4)GlcNAc
Outline: as §1

[3] = target: Fuc(a1-2)Gal(b1-4)Glc6S
Outline: as §1

[4] = target: Fuc(a1-2)Gal(b1-4)GlcNAc
Outline: as §1

[5] = target: Fuc(a1-2)Gal(b1-4)GlcNAc(b1-2)Man(a1-3)[Fuc(a1-2)Gal(b1-4)GlcNAc(b1-2)Man(a1-6)]Man(b1-4)GlcNAc(b1-4)[Fuc(a1-6)]GlcNAc
Outline: as §1

[6] = target: Fuc(a1-2)Gal(b1-4)GlcNAc(b1-6)GalNAc
Outline: as §1

[7] = target: Fuc(a1-2)Gal(b1-4)[Fuc(a1-3)]GlcNAc(b1-3)GalNAc
Outline: as §1

[8] = target: Fuc(a1-2)Gal3S(b1-4)GlcNAc
Outline: as §1

[9] = target: Fuc(a1-2)[Gal(a1-3)]Gal(b1-3)GlcNAc(b1-3)GalNAc
Outline: as §1

[10] = target: Fuc(a1-2)[Gal(a1-3)]Gal(b1-4)GlcNAc(b1-2)Man(a1-3)[Fuc(a1-2)[Gal(a1-3)]Gal(b1-4)GlcNAc(b1-2)Man(a1-6)]Man(b1-4)GlcNAc(b1-4)[Fuc(a1-6)]GlcNAc
Outline: as §1

[11] = target: Fuc(a1-2)[GalNAc(a1-3)]Gal(b1-3)GlcNAc(b1-2)Man(a1-3)[Fuc(a1-2)[GalNAc(a1-3)]Gal(b1-3)GlcNAc(b1-2)Man(a1-6)]Man(b1-4)GlcNAc(b1-4)[Fuc(a1-6)]GlcNAc
Outline: as §1

[12] = target: Fuc(a1-2)[GalNAc(a1-3)]Gal(b1-4)GlcNAc(b1-2)Man(a1-3)[Fuc(a1-2)[GalNAc(a1-3)]Gal(b1-4)GlcNAc(b1-2)Man(a1-6)]Man(b1-4)GlcNAc(b1-4)[Fuc(a1-6)]GlcNAc
Outline: as §1

[13] = target: Fuc(a1-2)[GalNAc(a1-3)]Gal(b1-4)GlcNAc(b1-3)Gal(b1-4)GlcNAc(b1-3)Gal(b1-4)GlcNAc
Outline: as §1

[14] = target: Fuc(a1-2)[GalNAc(a1-3)]Gal(b1-4)[Fuc(a1-3)]GlcNAc(b1-3)GalNAc
Outline: as §1

[15] = target: Fuc(a1-3)[Gal(b1-4)]GlcNAc(b1-2)Man(a1-3)[Fuc(a1-3)[Gal(b1-4)]GlcNAc(b1-2)Man(a1-6)]Man(b1-4)GlcNAc(b1-4)GlcNAc
Outline: as §1

[16] = target: Fuc(a1-3)[GalNAc(b1-4)]GlcNAc6S
Outline: as §1

[17] = target: Gal(a1-2)Gal
Outline: as §1

[18] = target: Gal(a1-3)Gal(b1-4)[Fuc(a1-3)]GlcNAc
Outline: as §1

[19] = target: Gal(b1-3)Gal
Outline: as §1

[20] = target: Gal(b1-3)GalNAc(b1-3)Gal
Outline: as §1

[21] = target: Gal(b1-3)GalNAc(b1-3)Gal(a1-4)Gal(b1-4)Glc
Outline: as §1

[22] = target: Gal(b1-3)GlcNAc(a1-3)Gal(b1-4)GlcNAc
Outline: as §1

[23] = target: Gal(b1-3)GlcNAc(b1-3)Gal(b1-4)GlcNAc(b1-2)[Gal(b1-3)GlcNAc(b1-3)Gal(b1-4)GlcNAc(b1-6)]Man(a1-6)[Gal(b1-3)GlcNAc(b1-3)Gal(b1-4)GlcNAc(b1-2)Man(a1-3)]Man(b1-4)GlcNAc(b1-4)[Fuc(a1-6)]GlcNAc
Outline: as §1

[24] = target: Gal(b1-3)[Fuc(a1-4)]GlcNAc(b1-6)GalNAc
Outline: as §1

[25] = target: Gal(b1-3)[Neu5Ac(a2-6)]GlcNAc(b1-4)Gal(b1-4)Glc
Outline: as §1

[26] = target: Gal(b1-4)Glc
Outline: as §1

B1: Epa8 (Candida glabrata) (protein)
chain: MGSSHHHHHHSSGLVPRGSHMASSRALSDYPLGCSPLLGTKLTPGLSMELYEYPLDNHGIGPHCWDPAYLNPEYPRTGFESHKLIGTAQNVMSLNFEHRTQDCHVEFSNLPASFNFPDQITLTNFTMLLYGYFKPKESGRYRFHMEADDLLLMNLGAGNAFDCCAHEATRNNLGDYIAYDIWAGTRKDVEVFLEKEVFYPLRLFFNNRDGRAALDFSYYLNGATEPGTDIPELLFSLPDGESCPAYI
glycan array binding signal (z-score) [1]: 0.141 | glycan array binding signal (z-score) [2]: 4.2 | glycan array binding signal (z-score) [3]: 0.004 | glycan array binding signal (z-score) [4]: -0.45 | glycan array binding signal (z-score) [5]: -0.33 | glycan array binding signal (z-score) [6]: 0.724 | glycan array binding signal (z-score) [7]: 2.63 | glycan array binding signal (z-score) [8]: -0.437 | glycan array binding signal (z-score) [9]: 0.166 | glycan array binding signal (z-score) [10]: 0.03 | glycan array binding signal (z-score) [11]: 0.09 | glycan array binding signal (z-score) [12]: 0.443 | glycan array binding signal (z-score) [13]: 0.493 | glycan array binding signal (z-score) [14]: 3.16 | glycan array binding signal (z-score) [15]: -0.093 | glycan array binding signal (z-score) [16]: -0.401 | glycan array binding signal (z-score) [17]: -0.54 | glycan array binding signal (z-score) [18]: -0.506 | glycan array binding signal (z-score) [19]: 0.171 | glycan array binding signal (z-score) [20]: -0.026 | glycan array binding signal (z-score) [21]: 0.394 | glycan array binding signal (z-score) [22]: 1.57 | glycan array binding signal (z-score) [23]: 2.13 | glycan array binding signal (z-score) [24]: 2.52 | glycan array binding signal (z-score) [25]: -0.392 | glycan array binding signal (z-score) [26]: -1.15
